Source: PubChem BioAssay
In the library only some 18% were active in any assay of this set; here they are far more common.
TDP1 block: qHTS Assay for Inhibitors of Tyrosyl-DNA Phosphodiesterase (TDP1) | Tyrosyl-DNA phosphodiesterase 1 (Homo sapiens), Q9NUW8 | recombinant TDP1, AlphaScreen DNA substrate cleavage | Potency, µM (titrated, usually from 130 µM), for inactives: at the top dose activity change, negative = inhibition, usual class: inhibitors | actives 0.28% (n = 350,000) | AID 485290, 2010; further: potency means the concentration at half of the fitted maximal effect; on the % scale 0 is the no-effect control and ±100 the full control effect; nearly all actives have a fitted effect of over 40% in size
Target sequence (Q9NUW8 whole entry, looked up): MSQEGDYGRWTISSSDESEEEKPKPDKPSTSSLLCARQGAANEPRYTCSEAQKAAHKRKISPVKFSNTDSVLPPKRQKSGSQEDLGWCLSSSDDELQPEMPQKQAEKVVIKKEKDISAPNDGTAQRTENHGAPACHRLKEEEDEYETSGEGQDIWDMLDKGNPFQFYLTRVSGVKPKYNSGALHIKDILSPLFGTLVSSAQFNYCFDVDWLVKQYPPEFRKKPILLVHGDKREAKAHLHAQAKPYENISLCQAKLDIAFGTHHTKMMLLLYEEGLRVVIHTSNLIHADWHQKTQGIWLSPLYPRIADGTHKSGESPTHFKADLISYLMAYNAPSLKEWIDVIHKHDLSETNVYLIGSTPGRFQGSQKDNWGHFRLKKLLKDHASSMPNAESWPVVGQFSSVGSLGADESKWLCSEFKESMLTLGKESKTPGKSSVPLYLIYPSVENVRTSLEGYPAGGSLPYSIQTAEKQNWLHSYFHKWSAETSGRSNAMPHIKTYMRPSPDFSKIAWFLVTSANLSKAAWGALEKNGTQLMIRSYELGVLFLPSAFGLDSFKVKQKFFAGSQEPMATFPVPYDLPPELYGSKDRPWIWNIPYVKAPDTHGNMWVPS
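Steps: enzyme plus compound, 15 min RT; add biotin/phosphotyrosine-FITC oligonucleotide (15 nM final), react 5 min; add donor/acceptor beads (10 ug/ml final), 10 min; read AlphaScreen. Tdp1 at 1 nM final.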
DT40 TDP1 no CPT: qHTS for Inhibitors of human tyrosyl-DNA phosphodiesterase 1 (TDP1): qHTS in cells in absence of CPT; DT40 Tdp1-/- hTDP1 cells, no CPT, ATP luminescence, 48 h; Potency, µM (top dose mostly 46.2 µM), inactives show at the highest dose activity change, negative = growth inhibition, most hits filed as inhibitors; actives 15% (n = 420,000); further: potency means the concentration at half of the fitted maximal effect; on the % scale 0 is the no-effect control and ±100 the full control effect; nearly all actives have a fitted effect of over 55% in size
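Seeded 400 DT40-hTDP1 cells/well (vehicle DMSO, no 20 nM CPT); pinned compounds; ≥48 hr at 37 °C; CellTiter-Glo luminescence as viability measure.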
DT40 TDP1 CPT: qHTS for Inhibitors of human tyrosyl-DNA phosphodiesterase 1 (TDP1): qHTS in cells in presence of CPT; actives 12% (n = 420,000); chicken DT40 Tdp1-/-;hTDP1 cells + 20 nM CPT, ATP luminescence, 48 h; Potency, µM (series often up to 46.2 µM), without a hit: at the highest dose activity change, negative = growth inhibition, usual class: inhibitors; further: potency means the concentration at half of the fitted maximal effect; on the % scale 0 is the no-effect control and ±100 the full control effect; nearly all actives have a fitted effect of over 55% in size
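Chicken DT40 Tdp1-/- cells complemented with human TDP1, 400 cells/well, exposed to compounds plus 20 nM camptothecin for at least 48 h at 37 C; viability read as ATP content by CellTiter-Glo luminescence.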
TGFb inhibitor: qHTS for Inhibitors of TGF-b. Potency, µM (titrated, usually from 46.1 µM), without a hit: at the highest dose activity, negative = inhibition, most hits filed as inhibitors. AID 588855, 2011. actives 1.2% (n = 410,000). HepG2 CAGA-GFP TGF-b/SMAD3 reporter, GFP fluorescence, 18 h; TGF-beta stimulated, 500 pg/mL final; further: potency means the concentration at half of the fitted maximal effect; on the % scale 0 is the no-effect control and ±100 the full control effect; nearly all actives have a fitted effect of over 65% in size
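Cell-based qHTS in HEPG2 carrying a CAGA-GFP Smad reporter; compounds added before 500 pg/mL final TGF-beta, 18 h incubation at 37 degrees C, GFP fluorescence quantified per cell by imaging cytometry.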
IL-1B inflam inh: qHTS for Inhibitors of Inflammasome Signaling: IL-1-beta AlphaLISA Primary Screen; actives 4.7% (n = 360,000); activity change, % at 57.5 µM; THP-1 LPS/ATP IL-1B secretion, AlphaLISA, 16 h; stronger effect = lower value; in the data active means activity change below about -50%; inconclusive means mostly about -30% to -49%; further: on the % scale 0 is the no-effect control and ±100 the full control effect
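THP-1 cells pretreated 1 hr with compounds (up to 57.5 uM final), then stimulated with LPS (250 ng/mL final) plus ATP (1.25 mM final); secreted IL-1B measured by AlphaLISA after 16 hr, decreased signal indicating inhibition.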
HepG2 tox: qHTS for Inhibitors of TGF-b: Cytotox Counterscreen; AID 588856, 2011; HepG2 CAGA-GFP viability, ATP luminescence, 18 h; Potency, µM (doses to about 46.1 µM), inactives show at the highest dose activity change, negative = cytotoxicity, hits mostly cytotoxic; actives 0.76% (n = 410,000); further: potency means the concentration at half of the fitted maximal effect
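HepG2 CAGA-GFP cells (1000/well, DMEM with 1% FBS) received compound, then TGF-beta at 500 pg/mL final, and were incubated 18 hours at 37 degrees C. Viability was read by CellTiter-Glo luminescence. Media-only wells were set as complete cell-killing and DMSO as no toxicity.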
* = called active by the depositor; i = inactive; u = inconclusive; x = no result given; [ ] = dose if it differs, or a comment. Unless noted, the call rests on the fitted dose curve; in most records, active means well fitted curve in the direction sought with a large enough effect; inconclusive means small, poorly fitted or top-dose-only effect, or another doubt; inactive means no such curve, though single readings can be large; an effect the other way counts as inactive or inconclusive.

SMILES	TDP1 block	DT40 TDP1 no CPT	DT40 TDP1 CPT	TGFb inhibitor	IL-1B inflam inh	HepG2 tox
O=C(CN1C2CCCC1CC(NC(=O)c1ccccc1)C2)Nc1ccccc1 (stereo not given)	4%	u	u	0%	9	-13%
CC(CNC(=O)[C@@H](Cc1ccccc1)NC(=O)CC[C@H]1O[C@@H](n2ccc(=O)[nH]c2=O)[C@H](O)[C@@H]1O)c1ccccc1 (stereo not given in full)	x	36%	8%	0%	-66*	-12%
Cc1ccc(-c2cc(C(=O)NCc3cnn(C)c3C)c3ccccc3n2)cc1C	-2%	18µM*	u	-27%	x	-34%
Cc1cccc(NC(=O)CSc2nc3c([nH]c4ccccc43)c(=O)n2C)c1C	10%	u	u	-5%	x	-2%
COc1cccc(CNC(=O)CCCCCn2c(=O)[nH]c3cc(OC)c(OC)cc3c2=O)c1	3%	u	u	-13%	x	-11%
CCOC(=O)c1c(NC(=O)/C=C/c2ccc(OCC)c(OC)c2)sc2c1CCC2	x	x	x	5%	x	-3%
CC1=CC(=O)OC1Cc1ccc2ccccc2n1 (stereo not given)	-4%	u	-5%[9.04 µM]	x	x	x
CCCCCOc1ccc(CSC(=N)N)cc1[N+](=O)[O-]	4%	16µM*	15µM*	u	-105*	-73%
C=CCc1ccccc1Oc1cc(F)nc(N)n1	2%	-1%	13%	1%	14	0%
CCOc1ccc(N(CC(=O)NCc2ccco2)C(=O)CCC(=O)Nc2ccccn2)cc1	9%	-24%	-2%	24%	-10	3%
Cc1cc(Cl)ccc1OCC(=O)N(Cc1ccco1)c1c(N)n(Cc2ccccc2)c(=O)[nH]c1=O	x	u	u	6%	0	-9%
COC(=O)N/N=C/c1cc(Cl)cc(Cl)c1OCc1ccccc1	0%	u	18µM*	u	-1	-6%
CNC(=S)NNC(=O)COc1ccc(C)c(C)c1	5%	u	12%	16%	-15	-15%
CCOC(=O)c1cnc(SC)nc1Oc1cccc(NS(=O)(=O)c2ccc(Cl)cc2)c1	-5%	u	u	3%	43	-4%
Cc1csc2nc(O)c(C(=O)NC3CCCCC3C)c(=O)n12 (stereo not given)	6%	18µM*	u	17%	26	4%
COCCNC(=O)c1ccc(N2CCCCC2)c(NS(=O)(=O)c2ccc(C)cc2)c1	7%	u	u	9%	-1	28%
CCOC(=O)c1ccc(N2CCCCC2)c(NS(=O)(=O)c2ccc(C)cc2)c1	4%	21µM*	u	6%	60	13%
O=C(Nc1ccc(F)cc1)C(c1cc2ccccc2o1)N1CCN(c2cccc(C(F)(F)F)n2)CC1 (stereo not given)	x	u	u	x	35	x
N/C(=N\O)c1ccc(NC(=O)c2ccc(Br)o2)cc1	1%	u	18µM*	1%	-2	-3%
O=c1c2ccccc2ncn1-c1ccc([N+](=O)[O-])cc1[N+](=O)[O-]	x	18µM*	16µM*	u	-64*	-94%
Cc1noc(/C=C/c2ccco2)c1S(=O)(=O)N1CCC(C(=O)NC(C)c2ccccc2)CC1 (stereo not given)	0%	u	-27%	-19%	-14	-28%
O=C(c1ccc(Oc2ccccc2)cc1)c1nc2c(n1O)CCCC2	5%	-24%	-26%	12%	-6	-14%
CCOc1ccc2[nH]cc(C(=O)NCc3ccccc3)c(=O)c2c1	1%	21µM*	16µM*	u	-10	-40%
COc1ccc(CCNC(=O)CSc2nnc(-c3ccccc3)c3ccccc23)cc1OC	7%	u	16µM*	u	0	-2%
Nc1c(C(=O)Nc2ccc(OC(F)(F)F)cc2)sc2nc(-c3ccncc3)ccc12	-3%	6.5µM*	10µM*	u	x	-51%
SMILES	TDP1 block	DT40 TDP1 no CPT	DT40 TDP1 CPT	TGFb inhibitor	IL-1B inflam inh	HepG2 tox
CCN1C(=O)[C@H]2[C@@H](c3ccc(-c4ccc(F)cc4)c(OC)c3)N3CCC[C@@]3(C(=O)OC)[C@H]2C1=O	-5%	8.2µM*	8.2µM*	-23%	31	-15%
N#CN1CCC(N[S+](=O)([O-])c2cccc(F)c2)CC1	1%	x	x	x	x	x
COC(=O)c1[nH]c2ccccc2c1NC(=O)C(C)N1CC(C)OC(C)C1 (stereo not given)	5%	-22%	6%	-1%	x	-21%
COc1cc(NC(=O)CCCNC(=O)c2ccc(Cl)cc2)cc(OC)c1OC	x	-22%	-14%	-7%	25	-16%
CCOC(=O)c1ccc(S(=O)(=O)N2CCC(C(=O)N3CCN(c4ccccc4OC)CC3)CC2)cc1	x	-80%	u	u	-85*	0%
COc1ccc(CCn2c(=O)c3cccnc3n(CC(=O)Nc3cccc(C)c3)c2=O)cc1OC	2%	-13%	-15%	-33%	x	-45%
CN(Cc1ccccc1NS(=O)(=O)c1ccc2ccccc2c1)C1CCCCC1	8%	21µM*	u	-23%	12	-15%
Cc1ccc(NC(=O)CCn2c(=O)c3cccn3c3ccccc32)cc1Cl	6%	23µM*	18µM*	3%	x	-13%
Cc1ccc(-n2ncc3c(SCc4cccc(C)c4)ncnc32)cc1	3%	-29%	-24%	-11%	15	20%
COc1ccccc1C1C=C(c2ccc(Cl)cc2)Nc2nc(-c3ccc(Cl)cc3)nn21 (stereo not given)	x	u	16µM*	u	x	-32%
O=C(NCc1cc(C(F)(F)F)ccc1Cl)c1cccc2c1C(=O)c1ccc(N3CCC(N4CCCCC4)CC3)cc1S2(=O)=O	x	2.9µM*	5.2µM*	u	92	16µM*
CC(CC=O)CCCC(C)(C)O (stereo not given)	x	-22%	1%	x	x	x
COc1ccc(NC(=O)CSc2nc(-c3ccc(OC)cc3)cc(=O)[nH]2)cc1	x	-2%	-9%	32%	x	-1%
CCOC(=O)C1=CCN(S(=O)(=O)c2ccc(C)cc2)C1c1ccc(C(C)C)cc1 (stereo not given)	x	18µM*	18µM*	u	17	-18%
CCOc1ccc(N(CC(=O)Nc2ccccc2OC)S(=O)(=O)c2ccccc2)cc1	4%	1.2µM*	1.2µM*	u	50	8%
